Data as given in PubChem BioAssay.
Calls of active or inactive are those of the source.

Columns and labels:
[1] = test system: PRMT1 (protein arginine N-methyltransferase 1); experiment: small molecules binding arginine methyltransferase PRMT1 – biochemical, small-molecule microarray, 635 nm fluorescence, primary screen (AID 1088); conditions: higher = more signal;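 note: binding of Prmt1 protein to compounds spotted on small-molecule microarray slides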
[2] = growth effects on S. cerevisiae YJM789 – YJM789 clinical isolate, OD600, 24 h, basal, primary screen (AID 1089); conditions: higher = more signal, called active from +8 up or from −8 down;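 note: growth of clinical yeast isolate S. cerevisiae YJM 789 seeded 1000 cells per well; test concentration not given here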
[3] = S. pombe growth modifiers, basal conditions – strain 972, OD600, 24 h, no modulator, primary screen (AID 1090);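 note: basal condition with compound alone and no growth modifier present; test concentration not given here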; conditions: S. pombe 972 growth, higher = more signal, called active from +8 up or from −8 down
[4] = budding yeast growth modifiers under rapamycin – strain BY4716, OD600, 96 h, primary screen (AID 1091); note: test concentration not given here; conditions: S. cerevisiae BY4716 + rapamycin, higher = more signal, called active from +8 up or from −8 down
[5] = target: Torsin-1A-interacting protein 2 (Homo sapiens) (UniProt Q8NFQ8); experiment: small molecules binding lysate-expressed LULL1 – cell lysate, human LULL1 lysate, 635/667 nm fluorescence, primary screen (AID 1092); conditions: small-molecule microarray, hLULL1 lysate binding, 635 nm fluorescence; higher = more signal;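 note: probe is lysate of COS7 cells overexpressing human LULL1; score merges per-feature 667 nm fluorescence with signal-to-noise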
[6] = optical density change of DRC41 E. coli – strain DRC41, OD650, 24 h, E. coli filamentation project, primary screen (AID 1093);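 note: MC1000 strain lacking acrAB efflux and sulA so SOS filamentation is blocked; test concentration not given here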; conditions: E. coli DRC41 growth, higher = more signal, called active from +8 up or from −8 down
[7] = probe aLefty2 binding to arrayed compounds – biochemical, biotinylated probe, 635/667 nm fluorescence, primary screen (AID 1094); conditions: small-molecule microarray, higher = more signal;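 note: score merges spot fluorescence near 667 nm with spot signal-to-noise ratio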
[8] = test system: Noggin (protein binding on small-molecule microarray); experiment: small molecules binding Noggin protein – biochemical, 635/667 nm fluorescence, primary screen (AID 1095); conditions: 635 nm fluorescence, higher = more signal;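 note: score merges 667 nm feature fluorescence with signal to noise over triplicate slides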
[9] = target: Neurogenic locus notch homolog protein 3 (Homo sapiens) (UniProt Q9UM47); experiment: small molecules binding NOTCH3 protein – biochemical, 635/667 nm fluorescence, primary screen (AID 1096); conditions: small-molecule microarray, 635 nm fluorescence, higher = more signal
[10] = probe aEGFR binding to arrayed compounds – biochemical, biotinylated probe, 635/667 nm fluorescence, primary screen (AID 1097); conditions: small-molecule microarray, higher = more signal;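 note: probe is a biotinylated anti-EGFR antibody binding compounds printed on slides; score combines fluorescence near 667 nm and signal to noise of each spot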
[11] = test system: Plasmodium falciparum Sir2 (PF13_0152, Sir2A); experiment: Plasmodium falciparum Sir2A binding compounds – biochemical, small-molecule microarray, 635 nm fluorescence, primary screen (AID 1098); conditions: fluorescence 635 nm, higher = more signal;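 note: score merges spot fluorescence intensity with its signal-to-noise ratio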
[12] = probe aDKK1 binding to arrayed compounds – biochemical, biotinylated probe, 635/667 nm fluorescence, primary screen (AID 1099); conditions: small-molecule microarray, higher = more signal;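 note: score merges 667nm spot fluorescence with signal to noise across triplicate slides; reference of the scale not given here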
[13] = probe aCHRDL2 binding to arrayed compounds – biochemical, biotinylated probe, 635/667 nm fluorescence, primary screen (AID 1100); conditions: small-molecule microarray, higher = more signal
[14] = change in splice reporter luminescence, either direction, cell-based, HEK293, spliceosome inhibition project, primary screen (AID 1101); conditions: HEK293 splicing luciferase reporter, 24 h, higher = more signal, called active from +8 up or from −8 down;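 note: HEK293 cells carrying a splicing-competent luciferase reporter gene; test concentration not given here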
[15] = target: Fibroblast growth factor 10 (Homo sapiens) (UniProt O15520); experiment: compounds binding fibroblast growth factor 10 – biochemical, small-molecule microarray, 635 nm fluorescence, primary screen (AID 1102); conditions: FGF10 binding, fluorescence 635 nm, higher = more signal
[16] = test system: glycogen synthase kinase-3 (GSK3A per assay name; protocol says GSK3B); experiment: compounds binding glycogen synthase kinase-3 – biochemical, small-molecule microarray, 635 nm fluorescence, GSK3A, primary screen (AID 1103); conditions: fluorescence 635 nm, higher = more signal; note: the record names both GSK3A and GSK3B
[17] = target: Epidermal growth factor receptor (Homo sapiens) (UniProt P00533); experiment: compounds binding epidermal growth factor receptor – biochemical, small-molecule microarray, 635 nm fluorescence, primary screen (AID 1104); conditions: EGFR binding, higher = more signal;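 note: score merges 667 nm emission intensity with spot signal to noise over triplicate slides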
[18] = target: Follistatin-related protein 3 (Homo sapiens) (UniProt O95633); experiment: compounds binding follistatin-related protein 3 – biochemical, small-molecule microarray, 635 nm fluorescence, primary screen (AID 1105); conditions: FSTL3 binding, higher = more signal;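 note: score merges emission near 667 nm and signal to noise per printed spot across three slides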
[19] = target: Dickkopf-related protein 1 (Homo sapiens) (UniProt O94907); experiment: small molecules binding DKK1 protein – biochemical, small-molecule microarray, 635 nm fluorescence scan, primary screen (AID 1106); conditions: higher = more signal;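 note: score merges emission near 667 nm with signal to noise over three replicate slides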
[20] = test system: Inhibin beta A chain (activin A); experiment: small molecules binding activin A – biochemical, small-molecule microarray, 635 nm fluorescence scan, primary screen (AID 1107); conditions: INHBA, higher = more signal;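 note: mouse activin A protein probed at 4.33 µg/mL on printed slides; score merges bound-protein fluorescence near 667 nm with spot signal-to-noise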

Torsin-1A-interacting protein 2 (Homo sapiens), sequence (Q8NFQ8 whole entry, looked up): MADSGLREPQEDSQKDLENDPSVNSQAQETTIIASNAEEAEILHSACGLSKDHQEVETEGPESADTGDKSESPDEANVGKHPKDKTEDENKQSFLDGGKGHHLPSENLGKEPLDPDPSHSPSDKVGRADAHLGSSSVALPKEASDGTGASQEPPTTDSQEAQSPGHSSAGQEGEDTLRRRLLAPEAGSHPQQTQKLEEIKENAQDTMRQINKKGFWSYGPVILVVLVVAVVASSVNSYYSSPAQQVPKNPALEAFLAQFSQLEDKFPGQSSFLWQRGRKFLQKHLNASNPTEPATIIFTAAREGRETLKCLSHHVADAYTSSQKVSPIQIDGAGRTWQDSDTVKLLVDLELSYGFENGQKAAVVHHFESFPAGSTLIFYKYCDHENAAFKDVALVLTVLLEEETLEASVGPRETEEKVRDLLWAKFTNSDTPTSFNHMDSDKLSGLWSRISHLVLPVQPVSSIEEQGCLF
Fibroblast growth factor 10 (Homo sapiens), sequence (O15520 whole entry, looked up): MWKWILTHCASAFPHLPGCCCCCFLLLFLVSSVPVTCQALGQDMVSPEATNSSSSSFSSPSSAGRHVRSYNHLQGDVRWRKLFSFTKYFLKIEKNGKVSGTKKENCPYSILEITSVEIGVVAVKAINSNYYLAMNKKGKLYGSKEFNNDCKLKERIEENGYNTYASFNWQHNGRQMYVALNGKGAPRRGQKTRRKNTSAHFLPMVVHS
Dickkopf-related protein 1 (Homo sapiens), sequence (O94907 whole entry, looked up): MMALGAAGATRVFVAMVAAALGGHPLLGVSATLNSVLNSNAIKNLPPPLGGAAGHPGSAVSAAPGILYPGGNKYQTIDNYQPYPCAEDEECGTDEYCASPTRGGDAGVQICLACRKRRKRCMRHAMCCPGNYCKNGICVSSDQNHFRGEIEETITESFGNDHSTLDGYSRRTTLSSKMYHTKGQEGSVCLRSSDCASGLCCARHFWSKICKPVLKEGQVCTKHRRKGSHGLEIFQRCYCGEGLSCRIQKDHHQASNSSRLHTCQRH
Follistatin-related protein 3 (Homo sapiens), sequence (O95633 whole entry, looked up): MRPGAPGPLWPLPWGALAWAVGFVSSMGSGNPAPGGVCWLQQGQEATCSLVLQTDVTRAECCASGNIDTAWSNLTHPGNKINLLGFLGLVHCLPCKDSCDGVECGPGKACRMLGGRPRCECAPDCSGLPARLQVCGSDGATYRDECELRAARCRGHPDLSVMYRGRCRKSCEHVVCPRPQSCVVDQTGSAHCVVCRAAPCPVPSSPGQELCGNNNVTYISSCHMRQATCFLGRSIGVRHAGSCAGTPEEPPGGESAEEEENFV
Neurogenic locus notch homolog protein 3 (Homo sapiens), sequence (Q9UM47 whole entry, looked up): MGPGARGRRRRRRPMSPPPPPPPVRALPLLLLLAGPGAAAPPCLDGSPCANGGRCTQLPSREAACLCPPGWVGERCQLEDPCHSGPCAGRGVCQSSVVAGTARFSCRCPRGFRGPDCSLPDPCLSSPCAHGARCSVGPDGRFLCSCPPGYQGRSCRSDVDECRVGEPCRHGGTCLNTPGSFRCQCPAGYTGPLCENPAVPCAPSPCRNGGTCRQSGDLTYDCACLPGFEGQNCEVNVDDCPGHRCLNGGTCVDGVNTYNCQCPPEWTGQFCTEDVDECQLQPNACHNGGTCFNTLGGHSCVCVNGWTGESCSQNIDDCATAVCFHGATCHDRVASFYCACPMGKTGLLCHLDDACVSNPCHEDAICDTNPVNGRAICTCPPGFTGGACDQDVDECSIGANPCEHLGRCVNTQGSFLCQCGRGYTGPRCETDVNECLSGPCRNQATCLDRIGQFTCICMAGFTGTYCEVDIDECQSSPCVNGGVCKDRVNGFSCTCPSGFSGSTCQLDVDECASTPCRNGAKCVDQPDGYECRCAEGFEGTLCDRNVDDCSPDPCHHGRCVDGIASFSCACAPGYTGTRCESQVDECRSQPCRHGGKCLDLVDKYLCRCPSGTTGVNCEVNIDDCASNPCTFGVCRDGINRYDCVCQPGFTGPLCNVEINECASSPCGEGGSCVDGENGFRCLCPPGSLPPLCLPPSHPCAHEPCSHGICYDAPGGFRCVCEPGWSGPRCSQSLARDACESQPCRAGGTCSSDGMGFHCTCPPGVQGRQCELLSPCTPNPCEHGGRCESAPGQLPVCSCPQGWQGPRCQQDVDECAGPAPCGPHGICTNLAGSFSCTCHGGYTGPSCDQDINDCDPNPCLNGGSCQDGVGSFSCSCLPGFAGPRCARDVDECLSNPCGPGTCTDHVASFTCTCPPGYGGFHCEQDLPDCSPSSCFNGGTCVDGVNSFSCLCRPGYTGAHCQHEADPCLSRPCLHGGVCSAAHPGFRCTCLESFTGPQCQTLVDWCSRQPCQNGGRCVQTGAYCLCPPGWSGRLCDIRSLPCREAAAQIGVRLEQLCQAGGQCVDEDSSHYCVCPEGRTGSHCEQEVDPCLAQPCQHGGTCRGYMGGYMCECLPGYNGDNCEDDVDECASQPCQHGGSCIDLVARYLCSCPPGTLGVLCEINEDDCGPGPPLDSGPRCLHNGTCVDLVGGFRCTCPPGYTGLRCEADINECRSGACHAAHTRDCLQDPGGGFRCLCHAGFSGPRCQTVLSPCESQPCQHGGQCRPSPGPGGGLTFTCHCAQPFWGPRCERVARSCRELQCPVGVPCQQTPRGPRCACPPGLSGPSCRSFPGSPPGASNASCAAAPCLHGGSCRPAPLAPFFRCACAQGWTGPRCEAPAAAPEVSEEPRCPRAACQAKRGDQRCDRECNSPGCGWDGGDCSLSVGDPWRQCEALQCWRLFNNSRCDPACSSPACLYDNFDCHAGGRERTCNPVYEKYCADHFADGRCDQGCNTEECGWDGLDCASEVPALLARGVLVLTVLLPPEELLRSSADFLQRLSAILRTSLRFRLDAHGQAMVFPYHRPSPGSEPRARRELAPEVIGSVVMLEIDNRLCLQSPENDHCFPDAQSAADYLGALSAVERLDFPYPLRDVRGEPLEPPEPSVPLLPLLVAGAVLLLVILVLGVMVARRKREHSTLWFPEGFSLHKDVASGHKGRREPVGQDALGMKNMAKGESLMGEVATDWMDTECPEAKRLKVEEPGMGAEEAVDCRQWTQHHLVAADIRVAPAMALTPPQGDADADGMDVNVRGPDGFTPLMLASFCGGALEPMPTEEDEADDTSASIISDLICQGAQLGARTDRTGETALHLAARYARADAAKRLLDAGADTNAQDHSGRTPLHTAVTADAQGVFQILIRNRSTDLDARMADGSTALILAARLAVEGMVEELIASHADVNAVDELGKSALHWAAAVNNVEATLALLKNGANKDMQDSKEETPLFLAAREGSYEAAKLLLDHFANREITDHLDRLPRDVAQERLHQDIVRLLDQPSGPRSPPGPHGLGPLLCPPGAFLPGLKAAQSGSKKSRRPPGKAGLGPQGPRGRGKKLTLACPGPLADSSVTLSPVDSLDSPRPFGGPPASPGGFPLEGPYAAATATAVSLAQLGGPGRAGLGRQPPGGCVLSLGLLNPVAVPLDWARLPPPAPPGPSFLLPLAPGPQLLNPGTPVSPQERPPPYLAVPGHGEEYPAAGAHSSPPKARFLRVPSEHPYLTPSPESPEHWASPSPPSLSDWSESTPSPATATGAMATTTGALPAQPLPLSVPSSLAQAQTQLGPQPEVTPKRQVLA
Epidermal growth factor receptor (Homo sapiens), sequence (P00533 whole entry, looked up): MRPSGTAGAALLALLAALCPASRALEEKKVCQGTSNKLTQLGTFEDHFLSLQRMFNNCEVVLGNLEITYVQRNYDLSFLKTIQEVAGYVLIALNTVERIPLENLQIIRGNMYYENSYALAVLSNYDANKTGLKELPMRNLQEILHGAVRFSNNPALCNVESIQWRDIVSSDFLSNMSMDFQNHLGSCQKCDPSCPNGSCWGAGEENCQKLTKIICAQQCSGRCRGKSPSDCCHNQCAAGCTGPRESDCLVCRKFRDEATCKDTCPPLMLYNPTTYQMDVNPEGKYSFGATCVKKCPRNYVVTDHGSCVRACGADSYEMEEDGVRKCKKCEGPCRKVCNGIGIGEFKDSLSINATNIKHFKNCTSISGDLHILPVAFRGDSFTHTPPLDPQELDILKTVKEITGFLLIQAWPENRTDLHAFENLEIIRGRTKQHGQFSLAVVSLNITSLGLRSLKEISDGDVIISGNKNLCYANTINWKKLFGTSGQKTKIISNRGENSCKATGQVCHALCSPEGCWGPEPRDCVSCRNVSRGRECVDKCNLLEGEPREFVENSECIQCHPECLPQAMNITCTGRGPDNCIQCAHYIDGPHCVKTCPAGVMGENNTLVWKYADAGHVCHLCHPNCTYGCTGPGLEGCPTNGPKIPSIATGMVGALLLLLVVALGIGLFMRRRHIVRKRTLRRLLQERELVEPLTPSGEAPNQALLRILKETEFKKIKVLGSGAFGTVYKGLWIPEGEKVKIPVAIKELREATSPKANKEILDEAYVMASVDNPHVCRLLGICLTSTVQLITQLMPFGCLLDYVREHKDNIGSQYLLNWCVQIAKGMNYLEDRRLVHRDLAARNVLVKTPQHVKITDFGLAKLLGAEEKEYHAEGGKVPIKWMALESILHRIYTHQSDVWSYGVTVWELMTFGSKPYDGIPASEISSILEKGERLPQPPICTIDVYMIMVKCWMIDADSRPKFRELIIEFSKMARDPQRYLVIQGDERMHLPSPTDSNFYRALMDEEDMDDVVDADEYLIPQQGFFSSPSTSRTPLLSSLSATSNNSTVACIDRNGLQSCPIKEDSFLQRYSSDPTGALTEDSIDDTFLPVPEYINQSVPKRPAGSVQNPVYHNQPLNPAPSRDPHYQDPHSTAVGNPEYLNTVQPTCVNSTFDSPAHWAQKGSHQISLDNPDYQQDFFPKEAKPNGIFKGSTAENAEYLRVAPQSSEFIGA

SMILES	composite z-score [1]	z-score [2]	z-score [3]	z-score [4]	composite z-score [5]	z-score [6]	composite z-score [7]	composite z-score [8]	composite z-score [9]	composite z-score [10]	composite z-score [11]	composite z-score [12]	composite z-score [13]	z-score [14]	composite z-score [15]	composite z-score [16]	composite z-score [17]	composite z-score [18]	composite z-score [19]	composite z-score [20]
C=CCC(OC(C)=O)[C@@H]1[C@@H](N(Cc2ccc(-c3cccc(C(F)(F)F)c3)o2)C(=O)Cc2ccc(OC)cc2)c2cc(OCCCO)ccc2N1C(=O)Cc1ccc2ccccc2c1 (stereo not given in full)	0.466	0.807 (inactive)	0.243 (inactive)	-0.386 (inactive)	0.958	-0.406 (inactive)	-0.0654	-0.621	-0.246	-0.217	0.946	-0.178	0.406	-1.16 (inactive)	-0.0775	-0.953	-0.749	-0.475	-0.274	0.613
NCCCCCNC(=O)[C@H]1C[C@H]2C(=O)N[C@@H](Cc3ccccc3)C(=O)N2[C@H]1c1ccc(O)cc1	0.584	0.5 (inactive)	-0.335 (inactive)	-0.578 (inactive)	1.92	0.0565 (inactive)	0.887	0.521	0.423	0.151	1.16	1.42	0.937	0.195 (inactive)	-0.0576	0.431	-0.381	0.275	0.224	1.39
Cc1ccc(S[C@]2(C(=O)NC(C)C)CC(=O)N(Cc3ccccc3Cl)[C@@H]2c2ccc(CO)cc2)cc1	-0.577	-0.651 (inactive)	-1.13 (inactive)	-0.072 (inactive)	2.06	-1.29 (inactive)	0.0425	-0.82	-0.452	-0.227	1.23	0.17	0.865	-0.864 (inactive)	-0.465	-0.628	-1.04	-1.2	-1.47	-0.318
C=CCNC(=O)[C@@H]1[C@H]2C(=O)O[C@H](c3ccccc3)[C@H](c3ccccc3)N2[C@H](c2ccc(O)cc2)[C@@]12C(=O)N(C(=O)OCCOC)c1ccc(C#CCCO)cc12	1.41	0.434 (inactive)	0.53 (inactive)	1.17 (inactive)	2.57	-0.369 (inactive)	0.0278	0.686	0.52	0.189	1.25	0.373	0.42	-0.591 (inactive)	1.37	1.04	0.683	1.12	0.921	0.616
COc1cc2c(cc1O)C(c1ccc(CN3CCCC3)cc1)N(C)CC2 (stereo not given)	-1.16	0.526 (inactive)	-0.262 (inactive)	0.539 (inactive)	0.54	0.774 (inactive)	-0.316	-0.814	-0.579	-0.191	0.232	-0.0829	-0.275	-0.00442 (inactive)	0.167	-1.27	-0.419	-0.567	-0.622	-0.172
COc1cc2c(cc1O)C(c1cccs1)N(Cc1sc3ccccc3c1Cl)CC2 (stereo not given)	1.53	-0.642 (inactive)	-1.93 (inactive)	-1.63 (inactive)	3.3	-0.31 (inactive)	0.105	1.03	1.03	0.14	1.33	0.525	0.179	-0.861 (inactive)	1.46	1.36	0.495	1.41	0.726	0.816
C[C@]1(C(=O)NCC(F)(F)F)c2ccccc2C(=O)N(Cc2ccccc2)[C@H]1c1ccc(CO)cc1	-0.604	0.724 (inactive)	0.645 (inactive)	-0.0993 (inactive)	1.57	0.855 (inactive)	-0.0478	-1.45	-1.21	-0.162	0.905	-0.0306	0.543	0.0226 (inactive)	-1.63	-1.8	-1.3	-1.47	-1.71	-0.264
C=C[C@@H](OC)[C@H](OC(=O)Nc1ccc(SC)cc1)c1ccc(OCCO)cc1	1.13	0.456 (inactive)	-0.675 (inactive)	0.0094 (inactive)	2.11	0.0144 (inactive)	-0.057	0.822	0.82	-0.039	1.4	0.0622	0.527	1.46 (inactive)	0.887	0.64	0.419	0.839	0.444	0.0469
CC(=O)N1CC(C(O)C2C=CC3C(=O)NC(=O)C3N2Nc2ccc(Cl)cc2Cl)c2ccccc21 (stereo not given)	0.825	1.14 (inactive)	0.734 (inactive)	1.81 (inactive)	2.74	-0.948 (inactive)	0.131	-0.575	0.91	-0.0594	0.669	1.95	1.07	0.622 (inactive)	0.693	-0.28	-0.105	0.797	0.0106	1.19
CCOC(=O)C1=CC[C@@H](c2ccccc2)N(S(=O)(=O)c2ccc(C)cc2)[C@H]1C=Cc1ccccc1	0.238	0.403 (inactive)	2.4 (inactive)	1.46 (inactive)	2.32	-0.812 (inactive)	-0.0146	-0.452	0.258	-0.0828	1.66	0.37	1.03	0.151 (inactive)	0.322	0.193	-0.647	-0.745	-0.548	0.58
